This is part of a sample that, as a whole, favours compounds with a hit. Of some 79,000 tested, about 15% had one in any assay. A number with no mark means an inactive call. Activity calls are given as the source filed them. Rule as the data show it: active = growth inhibition above about 70%; inactive = the rest.

Test [1] is described as follows: NCI Yeast Anticancer Drug Screen. Data for the rad50 strain (AID 155).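 Also: 0% = growth of vehicle-only cultures of the same strain.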 The following applies: S. cerevisiae rad50 strain growth inhibition, stronger effect = higher value. Summed up:
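A DNA repair-deficient yeast mutant serves as the test organism; compound-induced growth inhibition is calculated against vehicle-treated cells.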

Test [2] in a line: NCI Yeast Anticancer Drug Screen. Data for the mec2-1 strain (AID 157). The following applies: S. cerevisiae mec2-1 strain, stronger effect = higher value. In outline:
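Growth inhibition is read against vehicle-treated controls after compound exposure of the mec2-1 yeast strain, which is defective in DNA damage repair or cell cycle control.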

Test [3] is described as follows: NCI Yeast Anticancer Drug Screen. Data for the sgs1 mgt1 strain (AID 161).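 Also: 0% = growth of cultures given vehicle only.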 The following applies: S. cerevisiae sgs1 mgt1 strain, stronger effect = higher value. In outline:
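Growth of a repair-deficient yeast mutant was monitored after compound treatment and expressed as inhibition relative to vehicle-treated cultures.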

Test [4] can be described thus: NCI Yeast Anticancer Drug Screen. Data for the cln2 rad14 strain (AID 165).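 Also: 0% = growth equal to vehicle treated cultures.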 The note with it: S. cerevisiae cln2 rad14 strain, stronger effect = higher value. In outline: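 Growth inhibition, relative to vehicle-treated controls, is the read-out. The test organism is a yeast strain with defined genetic alterations, cln2 rad14.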
Test [5] is described as follows: NCI Yeast Anticancer Drug Screen. Data for the bub3 strain (AID 167). The note with it: S. cerevisiae bub3 mutant strain, stronger effect = higher value. In outline: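 Inhibition values come from growth of compound-treated mutant yeast normalised to vehicle-treated controls.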
A short description of test [6]: NCI Yeast Anticancer Drug Screen. Data for the mlh1 rad18 strain (AID 175). The note with it: S. cerevisiae mlh1 rad18 strain growth inhibition, stronger effect = higher value. In outline:
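Cells of a genetically altered yeast strain, deficient in DNA damage repair, were treated with compound. Their growth was then compared with that of vehicle-treated cultures to give inhibition.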

Where [7] appears, read: at 5.0 µM (retest, dose inferred, filed as 0.5).
Setting [8] is: at 50.0 µM (retest, dose inferred, filed as 5.0).

Take `NCCc1ccc2oc3cc(=O)c4ccccc4c-3nc2c1`: the growth inhibition in test [1] (setting [7]) is 3%; in test [1] (setting [8]), 22%; in test [1] (at 50.0 µM) it was 45.4%; in test [2] (setting [7]), -1%; in test [2] (setting [8]), 30%; in test [2] (at 50.0 µM), 24.7%. In addition, the growth inhibition was 7% in test [3] (setting [7]); 46% in test [3] (setting [8]); 43.8% in test [3] (at 50.0 µM); 1% in test [4] (setting [7]); 8% in test [4] (setting [8]); 28.7% in test [4] (at 50.0 µM). Also, the growth inhibition was 0% in test [5] (setting [7]); 30% in test [5] (setting [8]); 56.2% in test [5] (at 50.0 µM); 3% in test [6] (setting [7]); 41% in test [6] (setting [8]); 80.8% (active) in test [6] (at 50.0 µM).

As for `Cc1ccc2cccc(N)c2c1`, the growth inhibition in test [1] (setting [7]) is 1%; in test [1] (setting [8]) it was 2%; in test [1] (at 50.0 µM) it was -12.4%; in test [2] (setting [7]) it was 3%; in test [2] (setting [8]), 9%; in test [2] (at 50.0 µM), -2.2%. Besides, the growth inhibition in test [3] (setting [7]) was 2%; in test [3] (setting [8]), 4%; in test [3] (at 50.0 µM), -21.8%; in test [4] (setting [7]) it was 1%; in test [4] (setting [8]), -9%; in test [4] (at 50.0 µM), 46.4%. Besides, the growth inhibition in test [5] (setting [7]) is 8%; in test [5] (setting [8]), 12%; in test [5] (at 50.0 µM), -5.15%; in test [6] (setting [7]), 2%; in test [6] (setting [8]), 8%; in test [6] (at 50.0 µM), 44.9%.

With `COC(=O)N(C[C@@H]1C=CCCC1)c1ccccc1I`, the growth inhibition in test [1] (setting [7]) was 29%; in test [1] (setting [8]), 66%; in test [1] (at 50.0 µM) it was 88.3% (active); in test [2] (setting [7]), 29%; in test [2] (setting [8]), 61%; in test [2] (at 50.0 µM) it was 91.2% (active). Also, the growth inhibition in test [3] (setting [7]) is 26%; in test [3] (setting [8]), 63%; in test [3] (at 50.0 µM) it was 89.6% (active); in test [4] (setting [7]), 29%; in test [4] (setting [8]) it was 34%; in test [4] (at 50.0 µM), 87.5% (active). Moreover, the growth inhibition in test [5] (setting [7]) is 47%; in test [5] (setting [8]), 74% (active); in test [5] (at 50.0 µM) it was 91% (active); in test [6] (setting [7]), 41%; in test [6] (setting [8]), 70% (active); in test [6] (at 50.0 µM), 89.9% (active).

In the case of `CS/C(=N\C(=S)Nc1ccccc1)Nc1ccccc1`, the growth inhibition is 0% in test [1] (setting [7]); 95% (active) in test [1] (setting [8]); 99.2% (active) in test [1] (at 50.0 µM); 25% in test [2] (setting [7]); 94% (active) in test [2] (setting [8]); 99.4% (active) in test [2] (at 50.0 µM). In addition, the growth inhibition was 38% in test [3] (setting [7]); 97% (active) in test [3] (setting [8]); 96.3% (active) in test [3] (at 50.0 µM); 22% in test [4] (setting [7]); 96% (active) in test [4] (setting [8]); 97.3% (active) in test [4] (at 50.0 µM). Besides, the growth inhibition was 34% in test [5] (setting [7]); 98% (active) in test [5] (setting [8]); 99% (active) in test [5] (at 50.0 µM); 22% in test [6] (setting [7]); 95% (active) in test [6] (setting [8]); 98.1% (active) in test [6] (at 50.0 µM).

As to `CCCCOC(=O)c1n[nH]c(C)c1N=NN(C)C`, the growth inhibition in test [1] (setting [7]) is 43%; in test [1] (setting [8]) it was 99% (active); in test [1] (at 50.0 µM), 99% (active); in test [2] (setting [7]) it was 96% (active); in test [2] (setting [8]) it was 99% (active); in test [2] (at 50.0 µM) it was 99% (active). Also, the growth inhibition in test [3] (setting [7]) is 95% (active); in test [3] (setting [8]), 99% (active); in test [3] (at 50.0 µM) it was 99.2% (active); in test [4] (setting [7]) it was 95% (active); in test [4] (setting [8]), 99% (active); in test [4] (at 50.0 µM), 99.4% (active). Also, the growth inhibition is 84% (active) in test [5] (setting [7]); 99% (active) in test [5] (setting [8]); 99.2% (active) in test [5] (at 50.0 µM); 80% (active) in test [6] (setting [7]); 99% (active) in test [6] (setting [8]); 99.2% (active) in test [6] (at 50.0 µM).

On to `CCOC(=O)C1C(c2cccc(OC)c2O)c2cc3c(cc2OC1(C)N1CCCC1)OCO3` (stereo not given), for which the growth inhibition in test [1] (setting [7]) is -3%; in test [1] (setting [8]) it was 21%; in test [1] (at 50.0 µM) it was 31.2%; in test [2] (setting [7]), 1%; in test [2] (setting [8]), 15%; in test [2] (at 50.0 µM), 16.4%. Also, the growth inhibition was -2% in test [3] (setting [7]); 39% in test [3] (setting [8]); 34.5% in test [3] (at 50.0 µM); -5% in test [4] (setting [7]); -4% in test [4] (setting [8]); 2.55% in test [4] (at 50.0 µM). The growth inhibition in test [5] (setting [7]) is 1%; in test [5] (setting [8]), 25%; in test [5] (at 50.0 µM) it was 24.9%; in test [6] (setting [7]), -4%; in test [6] (setting [8]) it was 27%; in test [6] (at 50.0 µM), 50.5%.

On to `Oc1ccccc1C(=NNc1ccccc1)c1ccccc1O`, for which the growth inhibition is 40% in test [1] (setting [7]); 96% (active) in test [1] (setting [8]); 94.8% (active) in test [1] (at 50.0 µM); 27% in test [2] (setting [7]); 98% (active) in test [2] (setting [8]); 94.8% (active) in test [2] (at 50.0 µM). Also, the growth inhibition in test [3] (setting [7]) is 46%; in test [3] (setting [8]), 97% (active); in test [3] (at 50.0 µM), 94.8% (active); in test [4] (setting [7]), 49%; in test [4] (setting [8]), 97% (active); in test [4] (at 50.0 µM), 95.8% (active). Further, the growth inhibition was 42% in test [5] (setting [7]); 98% (active) in test [5] (setting [8]); 95.8% (active) in test [5] (at 50.0 µM); 70% (active) in test [6] (setting [7]); 98% (active) in test [6] (setting [8]); 90.9% (active) in test [6] (at 50.0 µM).

With `CC(C)SC(=S)Nc1ccc(Cl)cc1`, the growth inhibition is -5% in test [1] (setting [7]); 92% (active) in test [1] (setting [8]); 97.8% (active) in test [1] (at 50.0 µM); -1% in test [2] (setting [7]); 98% (active) in test [2] (setting [8]); 99% (active) in test [2] (at 50.0 µM). Also, the growth inhibition in test [3] (setting [7]) is 8%; in test [3] (setting [8]) it was 88% (active); in test [3] (at 50.0 µM), 97% (active); in test [4] (setting [7]) it was -18%; in test [4] (setting [8]), 64%; in test [4] (at 50.0 µM), 96.8% (active). The growth inhibition was 0% in test [5] (setting [7]); 91% (active) in test [5] (setting [8]); 99% (active) in test [5] (at 50.0 µM); 5% in test [6] (setting [7]); 96% (active) in test [6] (setting [8]); 98.9% (active) in test [6] (at 50.0 µM).

For the molecule `O=C1C2Nc3ccccc3SC2C(=O)N1c1ccccc1C(F)(F)F` (stereo not given), the growth inhibition in test [1] (setting [7]) was 3%; in test [1] (setting [8]) it was 35%; in test [1] (at 50.0 µM), 73.8% (active); in test [2] (setting [7]), 3%; in test [2] (setting [8]) it was 11%; in test [2] (at 50.0 µM), 12.5%. For the same molecule, the growth inhibition in test [3] (setting [7]) was 16%; in test [3] (setting [8]), 24%; in test [3] (at 50.0 µM), 47.4%; in test [4] (setting [7]), 2%; in test [4] (setting [8]) it was 11%; in test [4] (at 50.0 µM), 46.5%. In addition, the growth inhibition in test [5] (setting [7]) was -1%; in test [5] (setting [8]), 29%; in test [5] (at 50.0 µM), 13.7%; in test [6] (setting [7]), 7%; in test [6] (setting [8]) it was 44%; in test [6] (at 50.0 µM), 73.2% (active).

As for `CCOC(=O)c1c(C)c2c(n1C)CCc1sc(N)nc1-2`, the growth inhibition is 14% in test [1] (setting [7]); 66% in test [1] (setting [8]); 96% (active) in test [1] (at 50.0 µM); 7% in test [2] (setting [7]); 58% in test [2] (setting [8]); 96.8% (active) in test [2] (at 50.0 µM). In addition, the growth inhibition is 5% in test [3] (setting [7]); 65% in test [3] (setting [8]); 98.3% (active) in test [3] (at 50.0 µM); -1% in test [4] (setting [7]); 26% in test [4] (setting [8]); 43.3% in test [4] (at 50.0 µM). The growth inhibition is 2% in test [5] (setting [7]); 80% (active) in test [5] (setting [8]); 96.7% (active) in test [5] (at 50.0 µM); -1% in test [6] (setting [7]); 58% in test [6] (setting [8]); 90.2% (active) in test [6] (at 50.0 µM).
